Compounds with a hit are over-represented: about 8.9% of the library has one in this group of screens.
M1 antagonist = antagonists of rat M1 muscarinic receptor. B-score at 10 µM. Muscarinic acetylcholine receptor M1 (Rattus norvegicus), P08482. CHO-M1 cells, Fluo-4 calcium, ACh EC80 antagonist mode; active compounds read low. AID 628, 2007. 64,000 tested, 3.4% active;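 active means calcium fluorescence response, raw or row-and-column corrected B-score, differing from the plate sample mean either way at a set confidence level, mostly lower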
Target sequence (P08482 whole entry, looked up): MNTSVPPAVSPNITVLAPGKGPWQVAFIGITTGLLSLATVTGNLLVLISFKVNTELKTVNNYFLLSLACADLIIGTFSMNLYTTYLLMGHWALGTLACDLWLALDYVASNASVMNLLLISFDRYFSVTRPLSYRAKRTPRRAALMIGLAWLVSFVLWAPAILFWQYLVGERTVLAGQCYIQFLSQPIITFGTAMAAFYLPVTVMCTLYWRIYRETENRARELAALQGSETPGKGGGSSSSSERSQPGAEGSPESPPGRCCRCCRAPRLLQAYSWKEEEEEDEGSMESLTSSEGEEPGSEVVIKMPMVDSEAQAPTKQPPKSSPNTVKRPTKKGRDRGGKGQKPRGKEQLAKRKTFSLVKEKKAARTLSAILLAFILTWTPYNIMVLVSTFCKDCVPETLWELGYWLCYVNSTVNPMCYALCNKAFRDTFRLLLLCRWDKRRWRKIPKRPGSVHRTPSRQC
D1 allo mod = D1 CRE-luciferase signal change, two-sided – cell-based, HEK293 D1, dopamine EC30, D1 allosteric modulator project, primary screen. D(1A) dopamine receptor (Homo sapiens), P21728. dopamine EC30 potentiation; actives deviate in either direction. B-score at 10 µM. 58,000 tested, 5.9% active;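 active means luminescence count or its row- and column-corrected plate score outside the 99.7% band of the plate's sample wells, on either side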
mHtt clearance = clearance of mutant huntingtin inclusions, primary screen, imaging, HeLa Exon1htt(103Q)mCFP, confocal imaging; aggregate imaging; zero = plate's median compound well; inhibition, % at 1.5 µM; 47,000 tested, 0.42% active;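 active means inhibition of aggregate fluorescence above about 70%, also judged a hit by eye on the cell image, limit read from the data, passing the limit was not always enough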;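 further: cells exposed to compound for three days before fixation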
WNV protease inh = inhibitors of WNV NS2B-NS3 protease, primary screen, biochemical, fluorogenic substrate | Genome polyprotein (West Nile virus), P06935 | fluorogenic substrate Ex360/Em465; active compounds read low | 65,000 tested, 0.18% active | z-score (no concentration beside the values); in the data active means z-score below about -3
M1 agonist = M1 muscarinic receptor agonists, primary screen, CHO-M1 cells, Fluo-4 calcium, agonist mode; Muscarinic acetylcholine receptor M1; Fluo-4 calcium fluorescence; active compounds read high; B-score at 10 µM; 64,000 tested, 3% active; AID 626, 2007;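 active means fluorescence rise, raw or as B-score row- and column-corrected plate score, outside the 99.7% band of its plate's samples, either direction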
Numbers stand for hits; . = inactive; / = no result shown.

SMILES	M1 antagonist	D1 allo mod	mHtt clearance	WNV protease inh	M1 agonist
CCCOP(=O)(c1ccc(N(C)C)cc1)C(O)c1ccncc1 (stereo not given)	.	.	/	.	.
CCCOC(=O)c1ccc(-n2nnnc2SCC(=O)N2CCCCC2)cc1	/	-3.65	.	.	/
CCN1C(=O)CC(c2ccco2)Sc2ccccc21 (stereo not given)	.	/	/	.	.
CCS(=O)(=O)n1nc(-c2ccco2)nc1SC	.	/	/	.	.
CN(C)S(=O)(=O)c1cccc(C(=O)N2CCc3ccccc32)c1	1.3	/	.	.	.
O=C(Nc1ccc(N2CCCCC2)cc1)c1ccccc1	.	-4.8	.	.	.
Oc1[nH]c2ccccc2c1/C=N/c1nccs1	.	.	/	.	.
O=C(NCc1ccc(Cl)cc1)c1noc2c1CCCCC2	.	.	/	.	.
CC(Oc1ccccc1Cl)c1nnc(N)s1 (stereo not given)	/	/	.	/	/
COc1ccc(N=CC2=C(O)CC(C)(C)CC2=O)cc1	.	.	.	.	.
Cc1nnc(SCC(=O)N2c3ccccc3Sc3ccccc32)n1N	.	.	.	.	.
CC(=O)Nc1ccc(OCC(O)CN2CCN(c3cccc(Cl)c3)CC2)cc1 (stereo not given)	.	-3.1	/	.	.
CN(C)CC(O)COc1cc2ccccc2cc1C(=O)N1CCCCC1 (stereo not given)	.	.	/	.	.
CCCCn1ccnc1C(=O)c1ccc(S(=O)(=O)N(CCOC)CCOC)cc1	.	.	.	.	.
O=C(O)c1ccc(COc2c(F)c(F)c(F)c(F)c2F)o1	.	/	/	.	.
CCOc1ccc(-c2nnc(-c3cccs3)o2)cc1OCC	.	5	.	.	.
CCN(Cc1ccccc1)C(=O)c1ccccc1C	.	.	.	-3.46	.
Cc1cc(Cl)ccc1OCC(=O)OC(C)C(=O)N(C)C (stereo not given)	.	/	.	.	.
O=c1cc(Nc2ccc3c(c2)OCO3)[nH]c(=O)n1-c1ccc(Br)cc1	.	-7.65	.	.	.
O=C(O)c1cccc(COCC(F)(F)C(F)F)c1	.	.	.	.	.
Clc1ccc2nc(N3CCCCC3)[nH]c2c1	.	-4.95	/	.	.
Cc1csc(C(C#N)C(=O)c2cc3ccccc3o2)n1 (stereo not given)	.	-3.8	/	.	.
O=C(NCCc1c[nH]c2ccccc12)Nc1ccccc1	/	/	.	/	/
Cc1ccc(-c2nc3cc(NC(=O)C(C)C)ccc3o2)cc1	.	-2.4	.	.	.
COC(=O)c1ccc(Oc2nc(C)cc(Oc3ccccc3)n2)cc1	.	.	.	.	.
SMILES	M1 antagonist	D1 allo mod	mHtt clearance	WNV protease inh	M1 agonist
CC(C)CSc1nc2ccccc2c(=O)[nH]1	/	/	.	/	/
OCCSc1ncnc2c1oc1ccccc12	.	.	.	.	.
Cc1sc2nc(-c3cccs3)nc(N3CCCN(C)CC3)c2c1C	-2.21	.	/	.	.
Cc1ccc2c(c1)c1c(n2CC(O)Cn2c(C)nc3ccccc32)C(=O)CCC1 (stereo not given)	.	.	/	.	.
CCOc1ccc(OCc2cccc(C(=O)N3CCCC3)c2)cc1	.	-3.9	.	.	.
CCCOc1ccc(C2c3c(oc4ccccc4c3=O)C(=O)N2CCCN2CCOCC2)cc1 (stereo not given)	.	.	.	.	.
CCSc1nnc(NC(=O)NC(CC)(C(F)(F)F)C(F)(F)F)s1	-1.39	.	.	.	5
CCSc1ccccc1C(=O)NCc1ccc(S(N)(=O)=O)cc1	.	-3	/	.	.
CC1CCC2(CC1)NC(=O)c1ccccc1O2 (stereo not given)	.	-2.4	.	.	.
COc1ccccc1NS(=O)(=O)c1ccc(C)c(C(=O)NCC2CCCO2)c1 (stereo not given)	.	.	/	.	.
CCOC(=O)c1cnc(SC)nc1Oc1cccc(NS(=O)(=O)c2ccc(C)cc2)c1	/	/	.	/	/
COc1ccc(OCc2cccc(C(=O)O)c2)cc1	.	-11	/	.	.
CC1(C)Cc2c(sc3nc(SCC(=O)O)[nH]c(=O)c23)CO1	.	.	/	.	.
COc1ccccc1NC(=O)Cn1cnc2c(cnn2-c2ccc(C)c(C)c2)c1=O	.	/	.	.	.
CCc1ccc(C2CC(c3ccc(C)cc3)n3nc(N)nc3N2)cc1 (stereo not given)	.	/	/	.	.
CCn1c2ccccc2c2nnc(SCN3C(=O)c4ccccc4C3=O)nc21	.	9.5	/	.	.
CC1=C(C(=O)OCC2CCCO2)C(c2ccc(C)o2)C2=C(CC(c3ccc(N(C)C)cc3)CC2=O)N1 (stereo not given)	.	.	.	.	5.6
CCOC(=O)N1CCN(CC(O)c2ccc3c(c2)CCN3)CC1 (stereo not given)	.	-3.9	/	.	.
Cc1ccc(C(=O)Nc2c3c(nn2C(C)(C)C)CS(=O)(=O)C3)cc1C	.	-2.9	/	.	.
CC(C)N(C=O)C1(C(=O)NC2CCCCC2)CCCCC1	.	-3.3	/	.	.
c1ccc(CCc2ccccc2-c2nc(-c3ccccn3)no2)cc1	.	.	.	.	.
CCCCCc1c(C)c(C#N)c2nc3ccccc3n2c1-n1ccnc1C	/	/	.	/	/
O=C(O)CN(CCO)CCN(CC(=O)O)CC(=O)O	/	/	/	.	/
Cc1ccc(N2CC(C(=O)Nc3nccs3)CC2=O)cc1 (stereo not given)	.	-7.4	/	.	.
c1ccc(-c2noc(-c3ccc4ccccc4c3)n2)nc1	.	-4.4	/	.	.
SMILES	M1 antagonist	D1 allo mod	mHtt clearance	WNV protease inh	M1 agonist
Cc1onc(-c2ccccc2)c1C(=O)N1CC(C)OC(C)C1 (stereo not given)	.	.	.	.	.
Nc1cc(N)cc(-c2nc3ccccc3o2)c1	.	.	/	.	.
COc1cccc2sc(=NC(=O)c3ccc(S(=O)(=O)N4CCOCC4)cc3)n(C)c12	.	.	/	.	.
N=c1n(CCN2CCCCC2)c2ccccc2n1CC(O)COc1ccccc1 (stereo not given)	.	.	/	.	.
C/C(Cl)=C\Cn1c(NCCc2ccccc2)nc2c1c(=O)n(C)c(=O)n2C	.	-3.1	/	.	.
CCCc1[nH]c(=O)c(C#N)c2c1COC(C)(C)C2	/	/	.	/	/
COc1ccc(N=CC2=C(O)CCCC2=O)cc1	.	.	.	-4.2	.
O=C(c1ccc(Cl)cc1)C1C2C(=O)N(c3ccccc3)C(=O)C2C2CCCN21 (stereo not given)	.	.	.	.	15
CCCCCc1c(C)nc(Nc2nc(C)c3cc(OC)ccc3n2)[nH]c1=O	.	.	/	.	.
CCCCNC(=O)CSc1nnc(NC(C)=O)s1	.	.	/	.	.
CCCCOc1ccc(NC(=O)C2CC=CCC2C(=O)O)cc1 (stereo not given)	.	-2.6	/	.	.
COc1ccc(CCNC(=O)c2cc(-c3ccc(C)cc3O)n[nH]2)cc1OC	/	/	.	/	/
CCCOC(=O)C1=C(C)NC2=C(C(=O)CCC2)C1c1cc(OC)ccc1OC (stereo not given)	.	.	.	.	.
O=C(CC1(O)C(=O)N(C/C=C/c2ccccc2)c2ccccc21)c1ccccn1 (stereo not given)	1.9	.	/	.	.
CC1=C(C(=O)OCC2CCCO2)C(c2ccc(C)o2)C2=C(CC(c3ccc(F)cc3)CC2=O)N1 (stereo not given)	.	-3.1	/	.	.
CCN(CC)c1ccc2cc(C(=O)Nc3cccnc3N3CCOCC3)c(=O)oc2c1	.	.	/	.	7.7

Screens (PubChem)
